Fluor 339 460 = intrinsic fluorescence of library compounds, ex339/em460 – biochemical, MLSMR library, data from DPM-DC assay, artefact control, profiling panel; compound autofluorescence, ex339/em460 nm, NADH buffer; active compounds read high; 1 = no-compound wells, NADH background; fluorescence fold increase at 10 µM; actives 5.5% (n = 65,000); AID 709, 2007;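 active = at 10 µM, mean starting fluorescence two-fold or more over control wells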;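 note: signal is the first read of a kinetic run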
A340 absorber = compound light absorbance at 340 nm, profiling panel, artefact control, biochemical, MLSMR library, data from PS, PMK, MK assays. 65,000 tested, under 10 active. AID 708, 2007. compound absorbance at 340 nm, fold over control. fold change at 10 µM;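 active = at 10 µM dose, initial 340 nm absorbance at least 2 fold that of control wells; inactive = change under 2 fold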;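 note: initial absorbance extrapolated from kinetic A340 decline of NADH oxidation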
M1 antag = antagonists of rat M1 muscarinic receptor. Muscarinic acetylcholine receptor M1 (Rattus norvegicus), P08482. CHO-M1 cells, Fluo-4 calcium, ACh EC80 antagonist mode; active compounds read low. B-score at 10 µM. actives 3.4% (n = 64,000);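 active = calcium fluorescence response, raw or row-and-column corrected B-score, differing from the plate sample mean either way at a set confidence level, mostly lower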
Target sequence (P08482 whole entry, looked up): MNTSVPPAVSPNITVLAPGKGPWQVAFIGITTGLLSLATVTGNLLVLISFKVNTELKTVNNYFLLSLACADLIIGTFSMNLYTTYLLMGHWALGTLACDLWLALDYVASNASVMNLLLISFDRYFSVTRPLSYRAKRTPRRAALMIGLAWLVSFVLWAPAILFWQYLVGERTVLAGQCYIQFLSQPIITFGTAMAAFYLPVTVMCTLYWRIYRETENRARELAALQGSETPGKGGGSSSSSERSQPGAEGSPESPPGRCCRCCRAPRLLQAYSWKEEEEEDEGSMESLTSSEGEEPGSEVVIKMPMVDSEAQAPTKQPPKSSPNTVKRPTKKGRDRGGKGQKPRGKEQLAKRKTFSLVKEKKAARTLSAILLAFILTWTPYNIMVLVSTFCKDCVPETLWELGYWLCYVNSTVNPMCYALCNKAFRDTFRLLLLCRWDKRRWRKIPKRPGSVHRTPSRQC
M1 ag = M1 muscarinic receptor agonists, primary screen, CHO-M1 cells, Fluo-4 calcium, agonist mode. Muscarinic acetylcholine receptor M1. Fluo-4 calcium fluorescence; active compounds read high. B-score at 10 µM. actives 3% (n = 64,000);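 active = fluorescence rise, raw or as B-score row- and column-corrected plate score, outside the 99.7% band of its plate's samples, either direction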
Htt clearance = clearance of mutant huntingtin inclusions, primary screen, imaging, HeLa Exon1htt(103Q)mCFP, confocal imaging; aggregate imaging; zero = plate's median compound well; inhibition, % at 1.5 µM; actives 0.42% (n = 47,000); AID 853, 2007;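 active = inhibition of aggregate fluorescence above about 70%, also judged a hit by eye on the cell image, limit read from the data, passing the limit was not always enough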;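 note: cells exposed to compound for three days before fixation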
NADH enzymes = inhibitors of PK/LDH coupling enzymes, profiling panel, artefact control, biochemical, MLSMR library | coupled PK/LDH NADH assays, four targets | IC50, µM (highest dose often 10 µM) | actives 0.02% (n = 65,000) | AID 774, 2007;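 active = single-dose screening hits from any of four coupled enzyme assays that gave an IC50 when retested across doses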;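 note: the DPM-DC format reads NADH fluorescence rather than 340 nm absorbance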
Of the large screens only hits and unclear results are named; the others gave an inactive call. Compounds with a hit are over-represented: about 9.3% of the library has one in this group of screens.

Cc1ccccc1NC(=S)NN1CCN(C)CC1	none (no result: Fluor 339 460, A340 absorber, M1 antag, M1 ag, NADH enzymes)
CCOc1ccc(-c2cc(C(=O)O)c3ccccc3n2)cc1	none (no result: Fluor 339 460, A340 absorber, M1 antag, M1 ag, NADH enzymes)
COc1cccc(-c2nc(C(N)=O)c3[nH]c(=O)n(-c4ccccc4)c3n2)c1OC	none (no result: Htt clearance)
CCOn1c(=O)c(C)[n+]([O-])c2ccccc21	none (no result: Fluor 339 460, A340 absorber, M1 antag, M1 ag, NADH enzymes)
CCN(CC)CCCNC(=O)C1c2ccccc2C(=O)N(C)C1c1ccc(OC)cc1 (configuration not stated)	none
Cc1oc2nc(SCC(=O)NC3CCCCC3)nc(N)c2c1C	none
O=C(Nc1ccc2oc(-c3ccccc3Cl)nc2c1)c1cncc(Br)c1	none (no result: Htt clearance)
C1CCN(c2nc(N3CCCC3)nc(N3CCNCC3)n2)C1	none (no result: Htt clearance)
O=S(=O)(Nc1cccc2ccccc12)N1CCCC1	Fluor 339 460 2.5
CCSc1nc2n(n1)C(c1cccc(F)c1)C1=C(CCCC1=O)N2 (configuration not stated)	Fluor 339 460 2.58 (no result: Htt clearance)
COc1ccc(S(=O)(=O)N2CCN(c3nc4ccccc4nc3-n3nc(C)cc3C)CC2)cc1	none
Cc1nc2c(c(=O)n1CC1CCCO1)c1nc3ccccc3nc1n2Cc1ccc2c(c1)OCO2 (configuration not stated)	none (no result: Htt clearance)
O=C(c1ccc(Cl)cc1)N(Cc1cccs1)C1CCS(=O)(=O)C1 (configuration not stated)	Htt clearance inconclusive
CC(C(=O)Nc1ccccc1-c1ccccc1)N1CCN(C(=O)c2ccco2)CC1 (configuration not stated)	none (no result: Htt clearance)
CCOC(=O)c1c(NC(=O)c2ccccc2Br)sc2c1CCc1ccccc1-2	none (no result: Fluor 339 460, A340 absorber, M1 antag, M1 ag, NADH enzymes)
COC(=O)c1ccc(C(=O)OC)c(N)c1	Fluor 339 460 4 (no result: Htt clearance)
Cc1ccccc1-c1c(C)oc2cc(O)ccc2c1=O	Fluor 339 460 2.2 (no result: Htt clearance)
Cc1cccc(-c2c3c(=O)n(C)c(=O)n(C)c3cn2-c2ccc(O)cc2)c1	Fluor 339 460 2.1
O=C1CC(N2CCN(c3nc4ccccc4s3)CC2)C(=O)N1Cc1cccs1 (configuration not stated)	none
c1ccc2c(c1)[nH]c1c(N3CCN(C4CCCCC4)CC3)ncnc12	Fluor 339 460 2.3
CCCCCC(=O)Nc1ccc2oc(-c3cncc(Br)c3)nc2c1	Fluor 339 460 2.53 (no result: Htt clearance)
Cc1cc(NCCN2CCOCC2)n2c(nc3ccccc32)c1C#N	Fluor 339 460 3.7
Cc1ccc(-n2c(CNc3ccc(F)cc3)nnc2SCC(N)=O)cc1	none (no result: Fluor 339 460, A340 absorber, M1 antag, M1 ag, NADH enzymes)
CC(=O)C(C)Oc1cc(C)cc2oc(=O)c(C)c(C)c12 (configuration not stated)	Fluor 339 460 3.6
c1ccc(-c2nc3cc(Oc4ccc5oc(-c6ccccn6)nc5c4)ccc3o2)nc1	none (no result: Htt clearance)
CC(NC(=O)COc1cc(=O)n(C)c2ccccc12)c1ccc2c(c1)OCCO2 (configuration not stated)	none (no result: Htt clearance)
CC(C)(C)n1ncc2c(=O)n(CC(=O)NCc3ccccc3)cnc21	none (no result: Htt clearance)
Cc1cccc(C(=O)Nc2ccccc2SCC2CSc3nc4ccccc4c(=O)n32)c1 (configuration not stated)	none (no result: Fluor 339 460, A340 absorber, M1 antag, M1 ag, NADH enzymes)
O=C1Nc2cc(Cl)c(Cl)cc2N(O)N1c1ccc(Cl)c(Cl)c1	none (no result: Fluor 339 460, A340 absorber, M1 antag, M1 ag, NADH enzymes)
CCOC(=O)CC(=O)CSc1nc(-c2cccnc2)ccc1C#N	Fluor 339 460 2.11 (no result: Htt clearance)
COC(=O)C1=C(C)n2cnnc2NC1c1ccc(Cl)cc1 (configuration not stated)	none (no result: Htt clearance)
Cc1ccc(CN2CCSc3ccc(C(=O)N4CCN(c5ncccn5)CC4)cc32)cc1	Fluor 339 460 4.93 (no result: Htt clearance)
Cc1csc2ncc(C(=O)NCc3ccccc3Cl)c(=O)n12	Fluor 339 460 2.1 (no result: Htt clearance)
O=C(CSc1nnc(-c2csc3c2CCCC3)o1)Nc1ccccc1	none
COc1cc(C2C3=C(CC(C)(C)CC3=O)Nc3c2c(=O)[nH]c(=O)n3Cc2ccccc2)ccc1O (configuration not stated)	none (no result: Htt clearance)
CSc1ccccc1C(=O)NCc1ccc2c(c1)OCO2	none
CCCCNc1cc(=O)n(C)c(=O)[nH]1	M1 antag 0.73 (no result: Htt clearance)
c1cnc2c(SCc3ccc(-c4nnco4)cc3)cccc2c1	Fluor 339 460 3.3
O=C(NCCc1ccccc1)c1ccccc1NS(=O)(=O)N1CCCC1	Fluor 339 460 3.4
Cc1ccc2nc(NC(=O)Cn3cc4c(n3)CCCCC4)sc2c1	none
N#Cc1c(N)oc(-c2ccc3c(c2)OCO3)c1-c1ccc2c(c1)OCO2	Fluor 339 460 2.1 (no result: Htt clearance)
CC12CCC(C(=O)N3CCN(Cc4ccccc4)CC3)(OC1=O)C2(C)C (configuration not stated)	none (no result: Htt clearance)
CCOC(=O)CNc1c(-c2ccc(OC)cc2)nc2ccc(Cl)cn12	none (no result: Fluor 339 460, A340 absorber, M1 antag, M1 ag, NADH enzymes)
Cc1ccc(/C=c2/sc3nnc(-c4ccccc4Cl)n3c2=O)o1	none
CCc1cc2c(=O)c(-c3nc4ccccc4n3C)c(C)oc2c(CN2CCN(CCO)CC2)c1O	Fluor 339 460 2.2
Cc1cccn2c(=O)c3cc(C#N)c(=NC(=O)c4ccncc4)n(Cc4ccco4)c3nc12	Fluor 339 460 2.7, M1 ag 6.6 (no result: Htt clearance)
Cc1ccnc(N2CCN(c3cc(C)c(C#N)c4nc5ccccc5n34)CC2)c1	M1 antag -2.5 (no result: Htt clearance)
CCN(CC)S(=O)(=O)c1cccc2cc(C(=O)O)c(O)cc12	Fluor 339 460 2.1
COC(=O)c1[nH]c2ccc(C)cc2c1NC(=O)NC1CCCCC1	none (no result: Fluor 339 460, A340 absorber, M1 antag, M1 ag, NADH enzymes)
CCCCNC(=O)CCC(=O)Nc1ccc2nc(N3CCOCC3)cc(C)c2c1	Fluor 339 460 4.7
COC(=O)C1=C(NC(=O)c2ccc(C)c(C)c2)CCS1	Fluor 339 460 2.7 (no result: M1 antag, M1 ag, Htt clearance)
COc1ccc2[nH]c(=O)c(CN(C(C)=O)C3CCCCC3)cc2c1	Fluor 339 460 3.5 (no result: Htt clearance)
COC(=O)c1cc(-c2ccc3c(c2)OCO3)nc2ccccc12	Fluor 339 460 2.2 (no result: Htt clearance)
CCOC(=O)c1c(NC(=O)c2cccs2)sc2c1CC(C)(C)OC2	Fluor 339 460 2.15 (no result: Htt clearance)
CCOC(=O)c1sc2nccc(N(C)C)c2c1N=CNOC	Htt clearance 73 (no result: Fluor 339 460, A340 absorber, M1 antag, M1 ag, NADH enzymes)
Fc1ccc(-c2cc3nc(-c4ccccc4)cc(N4CCN(CCN5CCOCC5)CC4)n3n2)cc1	Fluor 339 460 3.7 (no result: Htt clearance)
O=S(=O)(CC(CN1CCCC1)N1CCCC1)c1ccc2ccccc2c1 (configuration not stated)	none
CCc1ccc(NC(=O)c2cnc3scc(C)n3c2=O)cc1	none (no result: Htt clearance)
CCC(=O)NC(Nc1ncc(C)s1)(C(=O)OC)C(F)(F)F (configuration not stated)	Htt clearance 70 (no result: Fluor 339 460, A340 absorber, M1 antag, M1 ag, NADH enzymes)
CCN(CC)CCn1cnc2c([nH]c3cccc(OC)c32)c1=O	Fluor 339 460 3.7
COc1cc(OC)c2c(C)c(Cl)c(=O)oc2c1	Fluor 339 460 3.7
COC(=O)C1(C)NC(=O)c2ccccc2N1 (configuration not stated)	Fluor 339 460 2.1 (no result: Htt clearance)
Cc1ccc(-c2noc(-c3ccccc3Br)n2)cc1	none

Screening data from PubChem BioAssay.
